An excerpt weighted towards active compounds, which were near 2.3% of everything screened.
YB-1 expr inh – YB-1 expression inhibition. U2OS, qRT-PCR YB-1 vs CDIP delta delta Cp, 16 h; active compounds read high; zero = DMSO, each unit about twofold. delta delta Cp (YB-1 minus CDIP) (concentration not given with the values). 30,000 compounds, 0.37% hits;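 active = delta delta Cp rounded down to an integer at or above 3, about 3 SD of DMSO wells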;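 also: higher means less YB-1 transcript or more CDIP transcript relative to DMSO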
U2OS ROS induce – raises reactive oxygen species in U2OS cancer cells | 46,000 compounds, 2% hits | U2OS ROS induction, H2DCF-DA fluorescence | AID 624156 | ROS induction (% of piperlongumine), % at 10 µM; in the data active = ROS induction above about 79%, passing the limit was not always enough;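 also: 0% = DMSO vehicle median and 100% = reference compound median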
* hit, by the source's call; ? = inconclusive; nt = no result shown.

SMILES | YB-1 expr inh | U2OS ROS induce
C[C@H]1CN([C@@H](C)CO)C(=O)c2cccc(NC(=O)c3ccc(-c4nccs4)cc3)c2O[C@H]1CN(C)Cc1ccccc1 | -0.49 | 8
Cc1ccc(CSCCC(=O)NC2CCCC(C)C2C)cc1 (stereo not drawn) | nt | 6
O=C1C(Nc2ccccc2)=CC(=O)c2ncccc21 | 3.1* | ?
COc1ccc(C(=O)COc2ccc(NC(=O)c3cccc([N+](=O)[O-])c3)cc2)cc1 | nt | 7
C[C@@H]1CCCCO[C@H](CN(C)CC2CCCCC2)[C@@H](C)CN([C@H](C)CO)C(=O)c2cc(NC(=O)c3ccncc3)ccc2O1 | 6.4* | 0
C[C@@H]1CN([C@H](C)CO)C(=O)Cc2cc(NS(=O)(=O)c3ccccc3)ccc2O[C@H]1CN(C)Cc1ccc(C(F)(F)F)cc1 | -0.13 | 217*
O=C(CCSc1ccccc1)NC1CC1 | nt | -23
C[C@H]1CN([C@@H](C)CO)C(=O)c2cccc(NC(=O)NC3CCCCC3)c2O[C@H]1CN(C)Cc1ccc(-c2ccccc2)cc1 | -0.2 | 12
Cc1ccc(N2C(=O)CSC2c2ccccc2C(F)(F)F)cc1C (stereo not drawn) | nt | -9
COc1ccc2c(c1)c(C(=O)O)c(C)n2CCc1ccc(OC)c(OC)c1 | -0.32 | 24
Cc1ccc(-c2nnc(N3CCN(C(=O)CSc4nc5ccccc5o4)CC3)c3ccccc23)cc1 | nt | 37
C=C1CC[C@@H](O)[C@]2(C)C[C@H]3OC(=O)C(=C)[C@H]3CC12 (stereo partly drawn) | -0.48 | 60
C[C@H](CO)N1C[C@H](C)[C@@H](CN(C)Cc2ccc(-c3ccccc3)cc2)Oc2c(NC(=O)C3CCOCC3)cccc2C1=O | 0.26 | 26
CC(=O)N(CN1C(=O)C2CC=CCC2C1=O)c1ccccc1 (stereo not drawn) | nt | -12
CCOC(=O)c1c(CN(CC)CC)oc2ccc(OC)cc12 | 0.15 | 37
C[C@H](CO)N1C[C@H](C)[C@H](CN(C)S(=O)(=O)c2ccc(F)cc2)Oc2ccc(NC(=O)Nc3ccc(C(F)(F)F)cc3)cc2CC1=O | 0.4 | 85*
COCCOC(=O)N1C(=O)[C@@]2(c3cc(C#CC4=CCCCC4)ccc31)[C@H](C(N)=O)[C@H]1C(=O)O[C@H](c3ccccc3)[C@H](c3ccccc3)N1[C@@H]2c1ccccc1OCCO | -0.033 | 138*
C[C@@H]1CN([C@H](C)CO)C(=O)c2cccc(NS(=O)(=O)c3ccccc3)c2O[C@@H]1CN(C)Cc1ccc(Cl)c(Cl)c1 | 0.17 | 27
COc1ccc(S(=O)(=O)N(C)C[C@@H]2Oc3ccc(NS(=O)(=O)c4ccc(F)cc4)cc3C(=O)N([C@@H](C)CO)C[C@@H]2C)cc1 | 19* | 10
Nc1c(S(=O)(=O)c2ccccc2)sc2nc(-c3cccs3)cc(C(F)(F)F)c12 | nt | -4
COc1ccc(CNC(=O)c2cc(=O)[nH]c3ccc(S(=O)(=O)N4CCCCC4C)cc23)cc1 (stereo not drawn) | nt | -2
O=C(Nc1ccccc1)c1ccc(CSc2nnc(-c3ccncc3)n2-c2ccccc2)cc1 | nt | 109*
CCN(CC)N1CCN(S(=O)(=O)c2ccc(S(=O)(=O)c3ncccn3)cc2)CC1 | nt | -4
C[C@@H]1CN([C@H](C)CO)C(=O)c2cc(NC(=O)C3CCCCC3)ccc2O[C@H]1CN(C)S(=O)(=O)c1cn(C)cn1 | -0.2 | -8
COc1ccc(-c2oc3c(OC)c(OC)c(OC)c(O)c3c(=O)c2OC)cc1OC | -0.35 | 102*
SMILES | YB-1 expr inh | U2OS ROS induce
COc1ccc(-n2c(SCC(N)=O)nnc2-c2cccnc2)cc1 | nt | 10
CCOc1ccccc1/C=N\n1cnnc1 | nt | -13
C[C@H](CO)N1C[C@H](C)[C@H](CN(C)Cc2ccc(F)cc2)Oc2ncc(-c3cccc(C(F)(F)F)c3)cc2C1=O | -0.37 | 77*
C[C@@H]1CN([C@H](C)CO)C(=O)CCCn2cc(nn2)CO[C@@H]1CN(C)S(=O)(=O)c1ccccc1 | 0.039 | 104*
C[C@H]1CN([C@@H](C)CO)C(=O)Cc2cc(NC(=O)Nc3cccc4ccccc34)ccc2O[C@@H]1CN(C)Cc1ccc(-c2ccccc2)cc1 | 0.64 | 132*
C[C@@H]1CN([C@H](C)CO)C(=O)Cc2cc(NC(=O)CCN3CCOCC3)ccc2O[C@@H]1CN(C)Cc1ccc(Oc2ccccc2)cc1 | -0.087 | 87*
COc1ccc(-n2nnc3c(=O)n(Cc4cccc(C(F)(F)F)c4)cnc32)cc1 | nt | 0
C[C@@H]1CN([C@@H](C)CO)C(=O)Cc2cc(NC(=O)NC3CCCCC3)ccc2O[C@@H]1CN(C)Cc1ccc(-c2ccccc2)cc1 | -0.2 | 14
CCc1ccc(/C=N/N2CCN(Cc3ccccc3)CC2)cc1 | nt | 6
O=C(Cn1c(=O)n(-c2ccccc2)c(=O)n1CC(=O)N1CCOCC1)N1CCOCC1 | nt | -14
